For orientation: inhibition means the relative decrease from the control value, in per cent.

Inhibition data for 40 molecules are collected here from PubChem BioAssay.

Values without a mark were called inactive. Unless noted, no stated cut-off is given here; in the data, active means inhibition above about 30%; inactive means the rest.

The first assay is described as follows: 384-well plate pilot, post-Golgi transport modulator project, inhibition of yeast transport mutant growth (AID 636; in the data active means inhibition above about 31%). The note with it: absorbance 615 nm, about 18 h, hits give high values.
In the case of `CC(=O)CC(=O)Nc1ccccc1NC(C)=O`, the inhibition was -2.86%.
As to `Cn1c(=O)c2ccccc2n(Cc2ccccc2F)c1=O`, the inhibition was -0.66%.
In the case of `Cc1ccc(NC(=O)c2ccco2)c(NC(=O)c2cccs2)c1`, the inhibition is -3.73%.
Regarding `CC(=O)N1C(=O)c2cccc3cccc(c23)C(=O)N1C(C)=O`, the inhibition was -1.05%.
`CCCC(C)C1C(C#N)=C(N)Oc2cc(C)oc(=O)c21` (stereo not given): the inhibition was -2.5%.
With `CC(C)OC(=O)CSc1nnc(-c2ccc(O)cc2)n1Cc1ccccc1`, the inhibition was -7.2%.
Regarding `Cn1c(=O)c(=O)n(C)c2cc(S(=O)(=O)N3CCCCC3)ccc21`, the inhibition is -3.07%.
With `Cc1nc2ccc(NC(=O)NCc3ccco3)cc2s1`, the inhibition was -4.67%.
Consider `Cc1cc(C)n(S(=O)(=O)c2cc(C(=O)O)c(Cl)cc2Cl)n1`, for which the inhibition is -3.47%.
On the same count and under the same terms, as for `COc1ccccc1CC(=O)NCc1ccc2c(c1)OCO2`, the figure is -7.2%.
As to `CCOC(=O)C1=C(C)N(C)C(C)=C(C(=O)OCC)C1c1cccnc1`, the inhibition was 0.79%.
With `C#CCN1C(=O)C(O)(CC(=O)c2cc(OC)ccc2OC)c2ccccc21` (stereo not given), the inhibition was -4.8%.
Regarding `Cc1nc(SCC(=O)NCc2ccco2)c2c(C)c(C)sc2n1`, the inhibition is -2.86%.
Turning to `CCOc1ccc(N2CC(C(=O)Nc3ccc(F)cc3F)CC2=O)cc1` (stereo not given), the inhibition is -0.26%.

Another assay can be described thus: growth suppression of yeast trafficking mutant, preliminary HTS, modulators of trafficking downstream of Golgi apparatus project, 1536-format plate, OD 615 nm (AID 637). The note with it: yeast transport mutant growth, absorbance 615 nm, 18 h; hits give high values.
Consider `CCOC(=O)C1CCCN(C(=O)CNS(=O)(=O)c2ccc(Br)s2)C1` (stereo not given), for which the inhibition is 4.13%.
As for `COc1ccc(CN(C)CC(=O)c2c(N)n(Cc3ccccc3)c(=O)n(C)c2=O)c(OC)c1`, the inhibition is 6.51%.
On to `CC(CN1CCOCC1)(NS(=O)(=O)c1ccccc1)c1ccccc1` (stereo not given), for which the inhibition is 0.95%.
As for `CCOC(=O)CSC1=Nc2ccccc2C2=NC(CC(=O)NCc3cccs3)C(=O)N12` (stereo not given), the inhibition is -5.56%.
As for `Cc1ccc(-c2nn3c(C)nnc3s2)cc1N`, the inhibition is 3.33%.
On to `CC1(C)C2CCC1(CS(=O)(=O)NCc1ccc(C(=O)O)cc1)C(=O)C2` (stereo not given), for which the inhibition is 3.33%.
For `O=c1c2ccccc2c(C=Nc2ccc(Cl)cn2)c(O)n1-c1cc(Cl)ccc1N1CCOCC1`, the inhibition is -3.49%.
As to `O=C(Nc1ccc(S(=O)(=O)Nc2ccc(Cl)cc2)cc1)C1CCCO1` (stereo not given), the inhibition is -5.4%.
As for `CCOc1ccc(C(=O)Nc2cc(C)on2)cc1OCC`, the inhibition was 3.17%.
Turning to `O=C1CC(Cc2ccccc2)C(=O)N1CCc1ccc2c(c1)OCO2` (stereo not given), the inhibition was 3.65%.
Take `COc1ccccc1-c1nc(C(F)(F)F)c(OC)o1`: the inhibition is 17.9%.
Consider `OCCn1c(CSc2nnc(-c3ccco3)n2-c2ccccc2)nc2ccc(Cl)cc21`, for which the inhibition was -3.97%.
On to `COc1cc2c(cc1OC)CN(C(=O)COc1ccc(C#N)cc1)CC2`, for which the inhibition is -4.44%.
Turning to `CCOC(=O)NC(=O)CSc1nnc(C)s1`, the inhibition was 3.65%.
Same read-out and setting: as for `CC1(C)CC(=O)C2=C(C1)Nc1nc(SCCN3CCOCC3)[nH]c(=O)c1C2c1cccs1` (stereo not given), the figure is 24%; as for `COc1ccc(C(=O)CSc2nnc(CNc3ccc(C)cc3C)o2)cc1`, 1.9%.
Same read-out and setting: as for `CCCCc1cc(=O)oc2c(CN3CCCC3)c(O)c(Cl)cc12`, the figure is 3.33%; as for `CCOc1ccccc1OCC(=O)NCc1ccco1`, -0.32%; as for `COCCn1cc(C(=O)NCCCN2CCC(C)CC2)c2c3ccccc3n(C)c2c1=O`, 1.11%.
Still for that read-out and setting: with `Cc1nc(C)c(C(=O)OCC(=O)N2CCN(c3ccccc3)CC2)s1` the figure was 4.29%; with `COC(=O)c1cc(Br)ccc1-c1ccc(/C=N/n2nnnc2N)o1`, 6.51%; with `O=C1c2ccccc2NC(c2ccco2)N1O` (stereo not given), 0.32%.
Turning to `COc1cc(CN2CCC(C(=O)NC3CCCC3)CC2)ccc1O`, the inhibition was 0.79%.
On the same count and under the same terms, with `Cn1c(=O)n(C)c2cc(NC(=O)C(F)(F)F)ccc21` the figure was -7.94%; with `Cc1nc(SCC(=O)CC(=O)OC(C)C)c(C#N)c(C)c1C`, 3.33%.
`COc1ccc(Br)cc1S(=O)(=O)N1CCOCC1`: the inhibition was 1.75%.
In the case of `CC(=O)CC(=O)Nc1ccccc1NC(C)=O`, the inhibition is 1.43%.
The same measure, in the same setting: with `Cn1c(=O)c2ccccc2n(Cc2ccccc2F)c1=O` the figure was 1.75%; with `Cc1ccc(NC(=O)c2ccco2)c(NC(=O)c2cccs2)c1`, 8.57%; with `CC(=O)N1C(=O)c2cccc3cccc(c23)C(=O)N1C(C)=O`, -1.43%.
For the molecule `CCCC(C)C1C(C#N)=C(N)Oc2cc(C)oc(=O)c21` (stereo not given), the inhibition was 4.76%.
